Experimental data: ChEMBL document CHEMBL3988442, “University of Dundee, Small-Polar-MMV Screening Library” (2021)
About 900 (1.7%) of roughly 53,000 compounds showed an effect of 50% or more. Shown is part of a subset that was picked to be rich in strong results.

Tested on: Mycobacterium tuberculosis
Test: Cornell - Phenotypic assay to identify agents that inhibit growth of Mycobacterium tuberculosis
Type: functional
Set-up: scale not given: direction of the effect not stated beside the values
Conditions: 10 mM as filed; unlikely as a test dose

SMILES	Percent Effect
Cc1nc(C)n(CC2CCCN(c3ncnc4ccccc34)C2)n1 (stereo not given)	-29.18%
COCC1N(C(=O)Nc2ccccc2)[C@H]2CC[C@]1(O)CC2 (stereo not given in full)	-35.59%
CCNC(=O)CS(=O)(=O)NC1CCC(C)CC1 (stereo not given)	-36.82%
COc1cc(C(=O)Nc2c(C)noc2C)ccc1C	19.94%
COC(=O)Cc1cccc(NC(=O)Cc2ccon2)c1	10.84%
N#Cc1ccc(NC2CCN(c3ncccn3)CC2)cc1Cl	33.47%
COc1cccc(OC)c1CN1CC(=O)N(c2ccc(C)cc2)CC1C (stereo not given)	67.79%
CC(NC(=O)N1CCN(c2ncccn2)CC1)c1ccc(C#N)cc1 (stereo not given)	-12.2%
O=C(CNc1ccc(OC2CCOC2)cc1)NCc1ccco1 (stereo not given)	37.67%
CCNc1ncc(C(=O)N[C@H](C(N)=O)c2ccccc2)cn1	-10.46%
Cc1noc(C)c1S(=O)(=O)NCC(O)c1ccc2c(c1)CCO2 (stereo not given)	-26.48%
COc1cccc(NC(=O)CN2CCN(S(C)(=O)=O)CC2)c1	13.93%
CCCc1nc(NCCc2ccccc2)c2c(n1)c(C)nn2CC	98.38%
CCOc1ccc(C(F)(F)F)cc1NC(=O)N1CCNC(=O)C1	13.57%
Cc1cccc(CN2CCC3(CCN(c4ncccn4)CC3)C2=O)c1.O=C(O)C(F)(F)F	58.32%
CN(C)S(=O)(=O)c1ccc(CNc2ccc(Cl)cn2)cc1	63.29%
O=C(NCCc1cc(N2CCOCC2)nc(NC2CC2)n1)C1CCCO1 (stereo not given)	34.16%
Cc1cc(CN2CC[C@H]3C[C@@H](c4nc(C5CC5)cs4)O[C@@H]3C2)no1	0.1287%
Cc1cc2c(=O)n3c(nc2s1)CCN(C(=O)c1sc(C)nc1C)CC3	10.24%
Cc1cccc(NS(=O)(=O)c2ccc(C#N)nc2)c1C#N	105.8%
COc1ccc(NC2CCCN(Cc3cnc(N(C)C)s3)C2)cc1 (stereo not given)	47.8%
Cc1c(CN2C[C@@H](O)[C@H](Oc3cccc(F)c3)C2)cnn1C	-27.75%
N#CC1COCCN1C(=O)c1cccc2cc[nH]c12 (stereo not given)	15.8%
CC(C)c1sc(Br)nc1C(=O)NCc1cccnc1	16.15%
O=C(O)c1coc(COc2cccc(F)c2)n1	15.94%
c1ccc(-c2nc(CCNCc3ccncc3)co2)cc1	-12.86%
CC(C)c1nc(N2CCC(N3CCCCCC3)CC2)c2cnn(C)c2n1	30.23%

SMILES	Percent Effect
CCC(=O)N1CCCCC1c1nc(CN(C)C(C)=O)cc(N(C)C)n1 (stereo not given)	49.36%
CNC(=O)C1CCCN1C(=O)NCCCc1cccc(F)c1 (stereo not given)	3.774%
Cc1nn(C)c2nc(-c3ccccn3)nc(NC[C@@H]3CCCO3)c12	21.74%
CCc1ccc(-n2c(=O)[nH]c3nc(N4CCSCC4)ncc3c2=O)cc1	-3.279%
CCn1ccc(CNC(=O)c2cc(OC)cc(OC)c2)n1	3.102%
CCOCC(O)CN1CCN(C(=O)c2ccncc2)CC1 (stereo not given)	18.36%
O=S(=O)(c1ccccc1Br)N1CCC2(CC1)OCCS2	54.27%
COCCN(Cc1ccccc1)Cc1nc(-c2ccsc2)no1	50.54%
Cc1ccc(-c2cc(N)c(=O)n(CC(=O)NCC3CCCCC3)n2)s1	31.53%
CC(C)C(=O)N1CCN(C(=O)c2cc(C(C)C)no2)[C@H]2CS(=O)(=O)C[C@H]21	24.89%
CC(Nc1nc2c(cnn2C)c(=O)[nH]1)c1ccc(F)cc1 (stereo not given)	46.54%
Nc1ncc(-c2ccc(F)cc2)c(C2CCCNC2)n1 (stereo not given)	2.627%
Cc1cc(C(N)=O)ccc1NC(=O)N1CCN(c2cccs2)CC1	67.2%
O=C(COc1ccccc1)N1CCCC1c1ccc[nH]1 (stereo not given)	85.82%
CNc1cncc(C2CCCN2C(=O)CCn2ccnc2)n1 (stereo not given)	-11.08%
Cc1nn(CC(C)C)cc1S(=O)(=O)N(C)Cc1nonc1C	22.09%
COc1cccc(OC)c1CNC(Cc1ccsc1)c1ccc(C)cn1 (stereo not given)	62.45%
CNc1ncc(CN(C)C(=O)c2c[nH]nc2-c2cccc(F)c2)cn1	11.75%
O=C(COc1coc(CN2CCCCC2)cc1=O)c1ccccc1	-5.787%
COCc1ccc(CNC(=O)C2=NN(c3ccccc3)C(=O)CN2)cc1	-8.016%
Cn1ncc2ccc(C3CCCN(Cc4cccs4)C3)nc21 (stereo not given)	-1.871%
CCn1ccc(NS(=O)(=O)c2cccc(COC)c2)n1	-1.872%
Cc1nnc(N(CCC#N)CCC#N)s1	53.32%
CCc1ccc(-c2ncc3c(n2)N(C)CCN(CCN(C)C)C3=O)cc1	13.52%
CN(c1ncccc1CNC(=O)c1cscn1)C1CCCCC1	20.11%
Cc1noc(C2(C)CCN(C(=O)C(C)C)CC2)n1	-18.49%
N#Cc1cccc(OCCN2CCNC(=O)C2c2cccs2)c1 (stereo not given)	15.41%

SMILES	Percent Effect
Cc1cc(NC(=O)c2ccc(C)c(F)c2)[nH]n1	32.04%
COc1cc(CN2CCN(c3cccc(OC)c3)C(=O)C2)cc(OC)c1	8.627%
Cc1cccnc1NCCNC(=O)c1cnc(-c2cccs2)nc1O	19.3%
Cc1cc(-c2cnc(NCc3ccc4c(c3)OCO4)nc2C(C)C)on1	24.22%
Cn1ncnc1NCc1ccc(Cl)cc1	-4.993%
Cn1nnc(NCc2ccc(-c3ccc(Cl)cc3)o2)n1	60.16%
CCNS(=O)(=O)c1ccc2c(c1)c(=O)n(CC)c(=O)n2CC	5.155%
COC(=O)[C@]12CNC[C@H]1CN(Cc1nc(C)c[nH]1)C2	-13.35%
Cc1ncccc1C(=O)Nc1cccc(C[S+](C)[O-])c1C (stereo not given)	11.87%
CCOc1ccccc1CN(C)C(=O)CN1C(=O)OC[C@@H]1C(C)C	-25.38%
CN1CCN(C(=O)CCn2nnc3ccccc32)CC(C(N)=O)C1 (stereo not given)	53.1%
Cc1nn(C2CCS(=O)(=O)C2)c(O)c1CCc1ccccc1 (stereo not given)	6.158%
Cl.Fc1cccc(F)c1Cn1c(C2CCCNC2)cc2cccnc21 (stereo not given)	30.15%
O=C(O)C(F)(F)F.O=C([C@H]1C[C@H]2OCC[C@H]2N(Cc2ccccn2)C1)N1CCCCO1	-19.88%
O=S(=O)(c1cccnc1)N1CCN(Cc2nc(-c3ccco3)cs2)CC1	31.36%
CCNc1cc2c(nn1)CCN(C(=O)C1Cc3ccccc3S1)C2 (stereo not given)	12.56%
CC(=O)Nc1nc(C(=O)N2CCC(Nc3cccnn3)CC2)cs1	-42.9%
Cc1cc2nccc(C3CCN(C(=O)c4ccccc4F)CC3)n2n1	6.226%
N#Cc1nc(COc2ccc3c(c2)OCO3)oc1NC1CC1	0.1825%
Cc1ccc(CN2CCOC3(CCCN(c4cccc(F)c4)C3)C2)o1.O=C(O)C(F)(F)F.O=C(O)C(F)(F)F (stereo not given)	65.05%
Cc1ncc(CN(C)C)c(C2CCCN2c2ncccn2)n1 (stereo not given)	3.651%
CNC(=O)Nc1cnc2cc(Cl)ccc2c1O	-22.82%
CCN1N=C(C(=O)N2CCCC(c3nc(C)c(C)s3)C2)CCC1=O (stereo not given)	-28.99%
Cc1ccc(CN2CCc3onc(C(=O)Nc4cccnc4)c3C2)o1.O=C(O)C(F)(F)F.O=C(O)C(F)(F)F	61.31%
c1cc(CN2CCCN(c3ccc4cc[nH]c4n3)CC2)ccn1	-9.703%
Cc1nc(NC2CCCC2)cc(C2CCN2C(=O)c2ccccn2)n1 (stereo not given)	-60.39%
O=C(CCn1c(C(F)F)cc2cccnc21)NC1CCCC1	-12.05%

SMILES	Percent Effect
Cc1nn(CC(C)C)c(N(C)C)c1CNCc1cc2ccccc2[nH]1	72.88%
CN1CCC(NC(=O)Nc2ccc(Br)c(F)c2)C1=O (stereo not given)	8.703%
OC(CN(Cc1ccccc1)Cc1ccncc1)c1cccs1 (stereo not given)	4.252%
O=C1CC[C@@H](CN(Cc2ccncc2)Cc2nc(-c3cccs3)no2)N1	-23.52%
CC(C)C[C@@H]1N[C@H](C(=O)NC(C)C)Cc2c[nH]c3cccc1c23	22.96%
CC(C)Nc1ncnc2c1CCN(C(=O)c1ccncc1F)CC2.O=C(O)C(F)(F)F	-9.598%
COc1ccc(S(=O)(=O)N2CCCC3(CCCN3S(C)(=O)=O)C2)cc1 (stereo not given)	103.2%
CCc1ccc2c(C3CN(CC4CCC4)C3)ncn2c1.O=C(O)C(F)(F)F	77.11%
O=C(Nc1nc2c(s1)CN(S(=O)(=O)C1CC1)CC2)c1c(F)cccc1F	0.32%
CN(CCc1ccncc1)c1cnn(C)c(=O)c1Br	-2.68%
COc1ccc(C)cc1NC(=O)c1coc(C)n1	8.355%
CN1CCOC(CNCC(=O)NCCc2ccc3c(c2)OCCO3)C1 (stereo not given)	-19.13%
O=C(COCC1CC1)Nc1ncccc1O	-3.464%
Fc1ccc(OC2CCN(CCn3cncn3)CC2)cc1	21.61%
CCSCCNc1cc(C)nc2c(C)c(C)nn12	75.01%
Cc1csc(CN2CC(CO)Oc3ccccc32)n1 (stereo not given)	26.95%
O=C(Nc1ccnc2ccnn12)c1ccc(N2CCC(O)CC2)cc1	85.62%
CCC(C)(CCO)NC(=O)c1ccon1 (stereo not given)	-22.18%
Cc1cc(C)c(C(=O)N2CCCC(C(=O)CCc3ccccc3)C2)cn1 (stereo not given)	16%
Cc1cc(NC(=O)CN2CCN(c3nccs3)C(C)C2)on1 (stereo not given)	22.95%
O=C(O)C1(Oc2ccc3ccccc3c2)CCN(c2ncccn2)CC1	20.42%
CC1(C)CC(N2Cc3nc(N)ncc3C2=O)CC(C)(C)N1	5.443%
Cc1nnc(N2CC[C@@H](OCC3CC3)[C@@H](Cc3ccccc3)C2)s1.O=C(O)C(F)(F)F	81.09%
COCc1nc2cc(NCc3scnc3C)ccc2o1	107%
